Records with an inconclusive call do not appear. Calls of active or inactive are those of the source. The call rests on the fitted dose curve; in most records, active means well fitted curve in the direction sought with a large enough effect; inconclusive means small, poorly fitted or top-dose-only effect, or another doubt; inactive means no such curve, though single readings can be large; an effect the other way counts as inactive or inconclusive.
Legend:
[1] = qHTS of pediatric cancer cell lines to identify multiple opportunities for drug repurposing: Confirmatory screen for Rh18 cells (AID 1347125); further: nearly all actives have a fitted effect of over 55% in size
Procedure, shortened: (§1)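 Viability after 48 h compound treatment at 37C, 500-1,000 cells/well, read as ATP luminescence with CellTiter-Glo. Primary screens used 11-point (MIPE, 0.78 nM-46 µM) or 8-point (NPC, 0.59 nM-46 µM) final concentrations; follow-up screens used 11-point dilutions.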

[2] = qHTS of pediatric cancer cell lines to identify multiple opportunities for drug repurposing: Confirmatory screen for OHS-50 cells (AID 1347128);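 further: compound exposure lasted 48 h at 37 degrees C; nearly all actives have a fitted effect of over 55% in size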
Procedure, shortened: as §1

[3] = qHTS of pediatric cancer cell lines to identify multiple opportunities for drug repurposing: Confirmatory screen for SK-N-SH cells (AID 1347129);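 further: cells exposed to compound for 48 h before viability read; nearly all actives have a fitted effect of over 60% in size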
Procedure, shortened: as §1

[4] = qHTS of pediatric cancer cell lines to identify multiple opportunities for drug repurposing: Confirmatory screen for Saos-2 cells (AID 1347127); further: nearly all actives have a fitted effect of over 60% in size
Procedure, shortened: as §1

[5] = qHTS of pediatric cancer cell lines to identify multiple opportunities for drug repurposing: Confirmatory screen for RD cells (AID 1347124);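 further: cells exposed to compound for 48 h before viability readout; nearly all actives have a fitted effect of over 65% in size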
Procedure, shortened: as §1

[6] = qHTS of pediatric cancer cell lines to identify multiple opportunities for drug repurposing: Confirmatory screen for Rh30 cells (AID 1347126); further: nearly all actives have a fitted effect of over 55% in size
Procedure, shortened: as §1

Measured: Potency
Potency means the concentration at half of the fitted maximal effect.

C[C@H]1C[C@@H]2[C@H]([C@@H](O)C[C@@]3(C)[C@H]2CC[C@]3(O)C(=O)CO)[C@@]2(C)C=CC(=O)C=C12
inactive: [1] | [2] | [3]

CCCC(=O)O[C@]1(C(=O)COC(=O)CC)CC[C@H]2[C@@H]3CCC4=CC(=O)CC[C@]4(C)[C@H]3[C@@H](O)C[C@@]21C
inactive: [1] | [4] | [2] | [3]

CC(=O)OCC(=O)[C@@]1(O)[C@H](OC(C)=O)C[C@H]2[C@@H]3CCC4=CC(=O)C=C[C@]4(C)[C@@]3(F)[C@@H](O)C[C@@]21C
not listed: [6]
inactive: all other assays above

CCC(=O)O[C@]1(C(=O)COC)[C@@H](C)C[C@H]2[C@@H]3CCC4=CC(=O)C=C[C@]4(C)C3(F)[C@@H](O)C[C@@]21C (some centres undefined)
not listed: [4]
inactive: all other assays above

N=C(N)c1ccc(OCCCOc2ccc(C(=N)N)cc2)cc1
inactive: all assays above

CCCCC(CC)CNC(=O)CC(C)OC(=O)CCC(=O)O (centres undefined)
not listed: [4]
inactive: all other assays above

CCCC(=O)O[C@]1(C(=O)CCl)[C@@H](C)C[C@H]2[C@@H]3CCC4=CC(=O)C=C[C@]4(C)[C@@]3(F)C(=O)C[C@@]21C
inactive: all assays above

Cc1ccc(C(=O)Oc2ccc(C(O)CNC(C)(C)C)cc2OC(=O)c2ccc(C)cc2)cc1 (centres undefined)
inactive: [5] | [1] | [6] | [4]

CC(C)(C)CC(=O)OCC(=O)[C@@]1(O)CC[C@H]2[C@@H]3CCC4=CC(=O)C=C[C@]4(C)[C@H]3[C@@H](O)C[C@@]21C
not listed: [6]
inactive: all other assays above

CO[C@@H]1[C@@H](OC)[C@H](C)[C@@](O)(CC(=O)O)O[C@H]1[C@H](C)[C@H]1O[C@@]2(CC[C@@](C)([C@H]3CC[C@@](C)([C@@H]4O[C@@H]([C@H]5O[C@](C)(O)[C@H](C)C[C@@H]5C)C[C@@H]4OC4C[C@H](OC)[C@@H](OC)[C@H](C)O4)O3)O2)C[C@H](O)[C@H]1C (some centres undefined)
active: [1] 6.57 µM | [6] 7.37 µM | [4] 1.17 µM | [2] 0.657 µM | [3] 1.48 µM

Nc1ccc2cc3ccc(N)cc3nc2c1
active: [5] 5.22 µM | [6] 7.37 µM | [2] 20.8 µM | [3] 5.26 µM

CCOC(=O)O[C@]1(C(=O)OCCl)CC[C@H]2[C@@H]3CCC4=CC(=O)C=C[C@]4(C)[C@H]3[C@@H](O)C[C@@]21C
not listed: [4]
inactive: all other assays above

CN(C)CCN(Cc1ccsc1)c1ccccn1
not listed: [2]
inactive: all other assays above

CCC1=C[C@@H]2CN(C1)Cc1c([nH]c3ccccc13)[C@@](C(=O)OC)(c1cc3c(cc1OC)N(C)[C@H]1[C@@](O)(C(=O)OC)[C@H](OC(C)=O)[C@]4(CC)C=CCN5CC[C@]31[C@@H]54)C2
inactive: [1]
active: [5] 0.0293 µM | [4] 0.0185 µM

CC(C)=CCC/C(C)=C/CC/C(C)=C/C(=O)OCC(=O)[C@@]1(O)CC[C@H]2[C@@H]3CCC4=CC(=O)C=C[C@]4(C)[C@H]3[C@@H](O)C[C@@]21C
active: [4] 18.5 µM
inactive: [1] | [3]

Cc1nc(N)nc(N)c1-c1ccc(Cl)c(Cl)c1
inactive: [1] | [6] | [3]
active: [5] 2.61 µM | [2] 1.31 µM

C[C@H]1C[C@H]2[C@@H]3CCC4=CC(=O)C=C[C@]4(C)[C@H]3C(=O)C[C@]2(C)[C@@]1(O)C(=O)CO
active: [5] 2.93 µM | [1] 3.29 µM | [4] 3.69 µM
inactive: [3]

C[C@]12CCC(=O)C=C1CC[C@@H]1[C@@H]2[C@@H](O)C[C@@]2(C)[C@H]1CC[C@]2(O)C(=O)COC(=O)CCC(=O)O
inactive: all assays above

CCc1cc2cc(OC)c(OC)cc2c(Cc2ccccc2)n1
not listed: [2]
inactive: all other assays above

Nc1c2ccccc2nc2ccccc12
active: [5] 3.29 µM | [1] 4.65 µM | [6] 7.37 µM | [2] 3.69 µM | [3] 8.33 µM

CC(=O)O[C@@H]1C(=O)O[C@@H]2[C@H]1OC(=O)[C@@H]2OC(C)=O
active: [5] 1.17 µM | [6] 5.85 µM
inactive: all other assays above

Reference: PubChem BioAssay (NCATS)
